Test results published in the supplement of paper PMC6555819.

Columns and labels:
Experiment in all cases: PBM binding z-score (relative to random genomic background probes); higher = stronger binding; sequences stand for … in GC…GCGATTGACAGCGTAGAATGAAGG
[1] = system: FXR:RXRa (NR concentration 270 nM, RXRa partner concentration 90 nM)
Outline: (§1)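 For binding z-scores, the reference was random background probes on custom Agilent 4×180K protein-binding microarrays. These arrays were incubated 1 h with ligand-free nuclear receptor dimers in PBS pH 7.4, 2% milk, 0.02% Triton X-100, 1 mM DTT, 0.2 mg/mL BSA and 0.4 mg/ml salmon testes DNA. Fluorescence was scanned after antibody detection of each partner (one per run) and regression-normalized.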

[2] = system: LXRa:RXRa (NR concentration 270 nM, RXRa partner concentration 90 nM)
Outline: as §1

[3] = system: LXRa homodimer (NR concentration 270 nM)
Outline: as §1

[4] = system: LXRb:RXRa (NR concentration 270 nM, RXRa partner concentration 90 nM)
Outline: as §1

[5] = system: LXRb homodimer (NR concentration 270 nM)
Outline: as §1

[6] = system: PPARa:RXRa (NR concentration 270 nM, RXRa partner concentration 90 nM)
Outline: as §1

[7] = system: PPARg:RXRa (NR concentration 180 nM, RXRa partner concentration 90 nM)
Outline: as §1

[8] = system: PPARg:RXRa 270nM:90nM, anti-RXR (NR concentration 270 nM, RXRa partner concentration 90 nM)
Outline: as §1

[9] = system: PPARg:RXRa 30nM:10nM, anti-RXR (NR concentration 30 nM, RXRa partner concentration 10 nM)
Outline: as §1

[10] = system: PPARg:RXRa 90nM:30nM, anti-RXR (NR concentration 90 nM, RXRa partner concentration 30 nM)
Outline: as §1

[11] = system: PPARg:RXRa DBDmut IVT, anti-RXR (DBD mutation: RXRa K156A/R161A, NR concentration 270 nM, RXRa partner concentration 90 nM)
Outline: as §1

[12] = system: PPARg:RXRa IVT, anti-PPARg (NR concentration 270 nM, RXRa partner concentration 90 nM)
Outline: as §1

[13] = system: PPARg DBDmut:RXRa IVT, anti-PPARg (DBD mutation: PPARg1 K132A/R137A, NR concentration 270 nM, RXRa partner concentration 90 nM)
Outline: as §1

[14] = system: PPARg DBDmut IVT, anti-PPARg (DBD mutation: PPARg1 K132A/R137A, NR concentration 270 nM)
Outline: as §1

[15] = system: PPARg homodimer (NR concentration 180 nM)
Outline: as §1

[16] = system: PXR:RXRa (NR concentration 270 nM, RXRa partner concentration 90 nM)
Outline: as §1

[17] = system: PXR homodimer (NR concentration 270 nM)
Outline: as §1

[18] = system: RARa:RXR (NR concentration 270 nM, RXRa partner concentration 90 nM)
Outline: as §1

[19] = system: RARa homodimer (NR concentration 270 nM)
Outline: as §1

[20] = system: RARb:RXRa (NR concentration 270 nM, RXRa partner concentration 90 nM)
Outline: as §1

Sequence | PBM binding z-score [1] | PBM binding z-score [2] | PBM binding z-score [3] | PBM binding z-score [4] | PBM binding z-score [5] | PBM binding z-score [6] | PBM binding z-score [7] | PBM binding z-score [8] | PBM binding z-score [9] | PBM binding z-score [10] | PBM binding z-score [11] | PBM binding z-score [12] | PBM binding z-score [13] | PBM binding z-score [14] | PBM binding z-score [15] | PBM binding z-score [16] | PBM binding z-score [17] | PBM binding z-score [18] | PBM binding z-score [19] | PBM binding z-score [20]
GCGACTGGGGCATCAGCAGGTTACCGTAACTTAA | -0.346 | -0.107 | -0.365 | 0.443 | -0.973 | 1.18 | 0.623 | 0.961 | -0.441 | -0.00586 | 3.92 | 3.16 | -0.711 | -1.13 | 0.0663 | -0.0573 | -0.613 | 0.398 | -0.334 | 0.841
TAGCCTAGCTCAGATCGGGCCAGTATACGCTATA | -0.961 | -1.35 | -1.07 | -1.25 | -1.34 | -1.21 | -0.0455 | -0.972 | -0.749 | -0.992 | -0.922 | -0.645 | -0.837 | -1.92 | -1.79 | -1.09 | -1.09 | -1.21 | -1.25 | -1.89
TTACCAAGGTGAGCTGAGGTCATTGATCCAACTC | 4.44 | 4.36 | 2.23 | 3.33 | -0.78 | 3.78 | 1.69 | 2.46 | 0.796 | 1.62 | 1.49 | 2.8 | -0.00582 | -0.0839 | 1.23 | 6.15 | 3.42 | 4.75 | 0.362 | 3.44
TCTTGTAGATCAACAGGAGGCTAAGAAAGATCGA | -0.113 | -0.312 | -0.481 | -0.391 | -0.588 | -0.00556 | -0.179 | 1.14 | 2.28 | 1.35 | 1.2 | 0.746 | 0.507 | 0.151 | -1.21 | -0.24 | -0.799 | -0.313 | -0.265 | -0.249
ATACCAAGGAGATCGTGAGGTCGTTGATACTAAC | 0.608 | 0.359 | 0.339 | 0.531 | -0.481 | 0.547 | 0.375 | -0.542 | -0.0699 | -0.394 | -0.488 | -0.258 | -0.211 | 0.112 | 0.128 | 1.65 | 1.21 | 0.973 | -0.464 | 0.331
CCGAGTAGCTTATGGGGCATTCAGGCAACGGTGA | -0.494 | -0.536 | -0.883 | -0.715 | -1.2 | -0.234 | -0.0289 | -0.512 | -0.765 | -0.818 | 0.454 | 0.117 | -1.42 | -1.07 | -0.422 | -0.731 | -0.54 | -0.568 | -0.432 | -0.266
TAGCCTGGGTCATTCAGGGGCCAGTATAGAAAGC | 3.88 | 2.28 | -0.548 | 2.04 | 0.00492 | 3.65 | 2.29 | 2.38 | 0.19 | 1.47 | 0.888 | 2.36 | 0.524 | -0.652 | 1.98 | 2.3 | -0.415 | 3.78 | -0.568 | 3.35
CCTTACGGGTCACTGACAGATTATAGCATTTGGA | 5.42 | 3.4 | 0.418 | 3.31 | 0.248 | 5.28 | 4.31 | 4.42 | 1.59 | 3.46 | 3.42 | 3.85 | 0.84 | 0.266 | 2.31 | 3.04 | 0.241 | 4.3 | 1.11 | 3.93
TTACCAAGGTGAAGGTCGATGATCCCTCTGTAGA | 1.25 | 0.976 | -0.361 | 1.1 | -0.706 | 2.27 | 2.29 | 3.58 | 1.74 | 3.24 | 1.53 | 3.14 | -0.416 | -0.0425 | 0.524 | 0.883 | 0.0636 | 1.36 | 0.0108 | 2.11
CCTACTGGGCCAAAAAGGGCATTGATGCCGATAA | -0.479 | -0.109 | -0.296 | -0.0231 | -1 | 1.12 | 0.538 | 1.32 | -0.152 | 0.651 | 3.27 | 2.46 | -1.19 | -0.893 | 0.55 | -0.0509 | -0.102 | -0.0363 | -0.572 | 1.49
CCTGCTAGGTCAATGGTAAGCTAAAGCAGCTCGC | 2.96 | 2.11 | -0.107 | 1.19 | -0.205 | 2.84 | 2.52 | 2.98 | 0.395 | 2.09 | 4.33 | 3.43 | -1.49 | -0.489 | 1.05 | 0.564 | -0.596 | 1.5 | -0.463 | 3.79
CCTGCTAGGTGAATGGTCAGCTAAAGCAGCTCGC | -0.48 | -0.375 | -0.807 | -0.625 | -0.989 | 1.25 | 2.89 | 4.11 | 2.1 | 3.81 | 3.48 | 2.62 | -0.739 | -1.37 | -0.377 | -0.698 | -0.722 | -0.44 | -1.03 | 1
ACTAGCAGCCCAAGGGTCACTCAAGATTAGTCCG | 2.27 | 2.63 | 0.353 | 2.75 | -0.34 | 3.14 | 2.69 | 3.61 | 1.43 | 3.21 | -0.509 | 1.13 | -0.437 | -0.614 | 1.34 | 2.97 | 0.208 | 3.58 | 0.48 | 3.27
CCTATTAGTTGACCATAAGGGCAACCGGAGCTCG | 0.775 | 0.432 | 0.625 | 0.404 | 0.814 | 0.657 | 0.421 | 0.473 | -0.154 | 0.171 | 0.164 | 0.489 | -0.0255 | 0.00899 | 1.98 | 0.686 | 0.931 | 0.893 | 2.04 | 1.72
